# Source: PubChem BioAssay (National Center for Advancing Translational Sciences (NCATS))
# Sampled rows, rich in hits. Any-hit rate of the full collection: about 21%.
# IL-1B inflam inh: inflammasome signaling inhibition, IL-1 beta readout; activity change, % at 57.5 µM; AID 743279; THP-1 LPS/ATP IL-1B secretion, AlphaLISA, 16 h; active compounds read low; 360,000 tested, 4.7% active; in the data active = activity change below about -50%; inconclusive = mostly about -30% to -49%
#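 THP-1 cells pretreated 1 hr with compounds (up to 57.5 uM final), then stimulated with LPS (250 ng/mL final) plus ATP (1.25 mM final); secreted IL-1B measured by AlphaLISA after 16 hr, decreased signal indicating inhibition.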
# DT40 TDP1 CPT: DT40-hTDP1 cell growth loss with CPT; AID 686979; Potency, µM (highest dose often 46.2 µM), inactives show at the highest dose activity change, negative = growth inhibition, most hits filed as inhibitors; 420,000 tested, 12% active; chicken DT40 Tdp1-/-;hTDP1 cells + 20 nM CPT, ATP luminescence, 48 h; note: potency is the fitted concentration of half-maximal effect; nearly all actives have a fitted effect of over 55% in size
#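 Chicken DT40 Tdp1-/- cells complemented with human TDP1, 400 cells/well, exposed to compounds plus 20 nM camptothecin for at least 48 h at 37 C; viability read as ATP content by CellTiter-Glo luminescence.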
# VP16 counter: counter-screen for ROR gamma inhibitors: Gal4-VP16 reporter; Drosophila S2 Gal4-VP16 UAS-luciferase, luminescence, 20 h; Potency, µM (titrated, usually from 53.6 µM), for the others: at the highest dose activity, negative = inhibition, usual class: inhibitors; 310,000 tested, 3.5% active; AID 2546;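 note: Gal4-VP16 expression switched on by copper sulfate through the metallothionein promoter; potency is the fitted concentration of half-maximal effect; nearly all actives have a fitted effect of over 50% in size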
# RORg inh: inhibitors of mouse ROR gamma transcriptional activity | Drosophila S2 Gal4-RORgamma UAS-luciferase reporter, 20 h | P51450 | Potency, µM (titrated, usually from 53.6 µM), without a hit: at the top dose activity change, negative = inhibition, hits mostly inhibitors | AID 2551 | 310,000 tested, 5.4% active; note: potency is the fitted concentration of half-maximal effect; nearly all actives have a fitted effect of over 60% in size
# Target sequence (P51450 whole entry, looked up, the tested form may be a part): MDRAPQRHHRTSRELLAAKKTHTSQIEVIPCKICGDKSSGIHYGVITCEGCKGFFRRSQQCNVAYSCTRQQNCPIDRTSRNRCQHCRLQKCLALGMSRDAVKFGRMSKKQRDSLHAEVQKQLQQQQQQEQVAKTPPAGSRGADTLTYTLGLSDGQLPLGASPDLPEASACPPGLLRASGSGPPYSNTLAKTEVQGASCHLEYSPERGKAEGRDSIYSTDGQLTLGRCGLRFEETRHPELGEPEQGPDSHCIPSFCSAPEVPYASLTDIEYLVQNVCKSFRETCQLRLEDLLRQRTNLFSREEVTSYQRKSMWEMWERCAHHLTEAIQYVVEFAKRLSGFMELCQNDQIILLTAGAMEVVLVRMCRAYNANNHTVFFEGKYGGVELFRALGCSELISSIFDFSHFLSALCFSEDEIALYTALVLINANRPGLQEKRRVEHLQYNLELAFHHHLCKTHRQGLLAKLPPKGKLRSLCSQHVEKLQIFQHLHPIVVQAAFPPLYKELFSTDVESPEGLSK
#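 Compounds are pin-transferred onto Drosophila Schneider cells expressing a copper-inducible Gal4–ROR gamma transactivation domain fusion. After 1 hr, copper sulfate is added to 700 uM final; luciferase is read 20 hr later.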
# TDP1 cell noCPT: qHTS for Inhibitors of human tyrosyl-DNA phosphodiesterase 1 (TDP1): qHTS in cells in absence of CPT; DT40 Tdp1-/- hTDP1 cells, no CPT, ATP luminescence, 48 h; Potency, µM (series often up to 46.2 µM), for the others: at the highest dose activity change, negative = growth inhibition, most hits filed as inhibitors; 420,000 tested, 15% active; note: potency is the fitted concentration of half-maximal effect; nearly all actives have a fitted effect of over 55% in size
#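 No-CPT arm: Tdp1-/-;hTDP1 DT40 cells (400/well) plus compounds, incubated ≥48 hr at 37 °C. Readout CellTiter-Glo luminescence.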
# ELG1 DNA repair: ELG1-dependent DNA repair inhibition | HEK293T ELG1-luciferase reporter, luminescence, 16 h; DNA damage induced by 5-fluorouridine | Potency, µM (doses to about 46.1 µM), for inactives: top-dose activity change, negative = inhibition, actives largely listed as inhibitors | 330,000 tested, 2.3% active; note: potency is the fitted concentration of half-maximal effect; nearly all actives have a fitted effect of over 55% in size
#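 Step one: seed 2,000 cells per well. Step two: pin-transfer compound or DMSO alongside 5-fluorouridine. Step three: incubate 16 hr, 37 °C, 5% CO2. Step four: add ONE-Glo, wait 30 min, read luminescence.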
# Numbers without * were called inactive; ? = inconclusive; nt = no result given; [ ] = another dose, or the depositor's remark. Unless noted, calls come from the whole dose curve; as a rule, active = well fitted curve in the direction sought with a large enough effect; inconclusive = small, poorly fitted or top-dose-only effect, or another doubt; inactive = no such curve, though single readings can be large; an effect the other way counts as inactive or inconclusive. % is set by controls: 0 for no effect and ±100 for the full control effect.
SMILES,IL-1B inflam inh,DT40 TDP1 CPT,VP16 counter,RORg inh,TDP1 cell noCPT,ELG1 DNA repair
COCCCn1c(=NC(=O)c2ccncc2)c(C#N)cc2c(=O)n3cccc(C)c3nc21,14,?,4%,?,?,-12%
CC(C)C[C@H]1CNC(=S)N1CC1CCN(CC2CCCC2)CC1,14,-28%,nt,nt,-12%,nt
COc1cc(C(=O)NCC(=O)OCc2ccc(F)cc2)cc(OC)c1OC,2,-13%,nt,nt,-3%,?
O=C(Nc1ccc(Oc2cccnc2)nc1)c1ccc(C(F)(F)F)cc1,?,?,?,-1%,15µM*,?
COc1ccc2cc(S(=O)(=O)N3CCCCCC3)ccc2c1,0,1%,-18%,27%,?,-6%
COc1ccc(C(c2nnnn2-c2c(C)cccc2C)N2CCN(C/C=C/c3ccccc3)CC2)cc1 (stereo not drawn),19,?,nt,nt,?,nt
O=C(CN1Cc2ccccc2OC(c2ccsc2)C1)N1CCC(c2nc3ccccc3[nH]2)CC1 (stereo not drawn),nt,4%[9.04 µM],nt,nt,?,nt
S=C(Nc1ccc(Cl)c(Cl)c1)NN1CCOCC1,2,-1%,10µM*,7.9µM*,-10%,2%
CCc1nc2ccc(C(=O)N3CCN(c4ccccc4)CC3)cn2c1N(C)CCCc1ccccc1,-4,13µM*,nt,nt,16µM*,nt
CCOC(=O)NC(C(Cl)(Cl)Cl)S(=O)(=O)c1ccccc1 (stereo not drawn),-87*,?,?,-42%,?,?
O=C(CCN1CCc2ccccc2CC1)c1ccc2c(c1)OCCO2,-58*,4.6µM*,4µM*,6.3µM*,4.1µM*,-7%
CSCCC(NC(=O)c1ccccc1Br)C(=O)NNC(=O)c1cc(C)oc1C (stereo not drawn),11,-17%,nt,nt,-4%,-27%
COC(=O)C(Cc1c[nH]c2ccccc12)NC(=O)c1ccc2nc[nH]c2c1 (stereo not drawn),-68*,12%,nt,nt,10%,?
COc1ccc(C(=O)Nc2nc3ccccc3s2)cc1,-12,-19%,?,5µM*,?,?
O=C(c1cccnc1)N1CCN(C/C=C/c2ccccc2)CC1,23,-1%,4%,22%,1%,-4%
NC(=O)c1ccc2nc(NC(=O)c3ccc(N)cc3)sc2c1,90,?,-14%,12%,?,?
Cc1cc(C)cc(NC(=O)C(c2ccccc2)N2CCN(CC(=O)NC3CC3)CC2)c1 (stereo not drawn),7,-18%,nt,nt,-30%,-3%
Cc1ccc(C)c(NC(=O)c2ccc3ccccc3n2)c1,26,?,2%,7%,?,?
CCCC1c2ccc(C)n2CCN1C(=O)Nc1ccccc1Cl (stereo not drawn),-21,-28%,-3%,-40%,21µM*,?
N#C/C(=C/C=C/c1ccccc1)C(=O)Nc1ccccc1,-28,-25%,3%,-7%,?,5.8µM*
C[C@]12CCC3c4ccc(O)cc4CCC3C1CC/C2=N\N (stereo partly drawn),7,-26%,nt,nt,?,nt
CCOC(=O)C(C(C)=O)C(c1ccc(OCCC(C)C)cc1)C(C(C)=O)C(=O)OCC (stereo not drawn),-3,?,-3%,?,16µM*,-24%
O=S(=O)(c1ccccc1)N1CCN(C(=S)Nc2ccc(Br)cc2)CC1,-50*,?,-3%,-35%,-11%,-23%
CCNc1nc(Oc2ccc(Cl)cc2Cl)cc(C(F)(F)F)n1,7,?,-12%,?,?,8%
CCOC(=O)C=C(C(=O)OCC)C(=O)OCC,7,4.6µM*,4%,-27%,4.6µM*,2%
O=C(c1ccc(Cl)c(S(=O)(=O)NCc2ccccc2)c1)N1CCN(c2ccccn2)CC1,0,?,-9%,9%,?,23µM*
